Inconclusive results are not listed. Activity calls are given as the source filed them. Calls come from the whole dose curve; as a rule, active = well fitted cell-killing curve with a large enough effect; inconclusive = small, poorly fitted or top-dose-only effect; inactive = no such curve, though single readings can be large or run the other way.
Assay: qHTS of pediatric cancer cell lines to identify multiple opportunities for drug repurposing: Primary screen for Rh30 cells (AID 1347107); note: nearly all actives have a fitted effect of over 75% in size; for activity change, negative = cytotoxic: % is set by controls: 0 for no effect and ±100 for the full control effect
Conditions: Rh30 rhabdomyosarcoma viability, CellTiter-Glo luminescence, 48 h; series mostly up to 46 µM; activity change, negative = cytotoxic: at the top concentration
How it was run: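 Viability after 48 h compound treatment at 37C, 500-1,000 cells/well, read as ATP luminescence with CellTiter-Glo. Primary screens used 11-point (MIPE, 0.78 nM-46 µM) or 8-point (NPC, 0.59 nM-46 µM) final concentrations; follow-up screens used 11-point dilutions.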
Potency is the fitted concentration of half-maximal effect.

| Structure (SMILES) | activity change, negative = cytotoxic | Potency |
| --- | --- | --- |
| C[C@H](CCC(=O)O)[C@H]1CCC2C3C[C@H](O)[C@@H]4C[C@H](O)CC[C@]4(C)C3CC[C@@]21C (some centres undefined) | 9.54% (inactive) |  |
| COC(=O)C=CC(=O)OC | -28.2% (inactive) |  |
| COc1ccc(C(C)=O)c(O)c1 | 16.4% (inactive) |  |
| O=C1NC(O)CCN1[C@@H]1O[C@H](CO)[C@H](O)[C@H]1O (some centres undefined) | 16.4% (inactive) |  |
| NC(=NCCCCCCN=C(N)N=C(N)Nc1ccc(Cl)cc1)N=C(N)Nc1ccc(Cl)cc1 |  | 4.69 µM (active) |
| CCN(CC)Cc1ccc2cc(COC(=O)Nc3ccc(C(=O)NO)cc3)ccc2c1 |  | 4.69 µM (active) |
| COc1ccc(S(=O)(=O)Nc2cccnc2Nc2ccc(O)cc2)cc1 | -4.29% (inactive) |  |
| NC1=N[C@H]2[C@H](CS[C@H]2CCCCC(=O)O)N1 | 29.5% [at 16.1 µM] (inactive) |  |
| C=CCNc1c(O)cc2c(O)c1C[C@@H](C)C[C@H](OC)[C@@H](O)[C@@H](C)C=C(C)[C@H](OC(N)=O)[C@@H](OC)C=CC=C(C)C(=O)N2 | -18.9% (inactive) |  |
| Cn1cnc(=N)c2[nH]cnc21 |  | 14.8 µM (active) |
| O=C(NC1CC1)c1cccc(-c2ccc3c(NC(=O)C4CC4)n[nH]c3c2)c1 | -29.7% (inactive) |  |
| COc1cc(C)c(C=CC(C)=CC=CC(C)=CC(=O)O)c(C)c1C | 17.3% (inactive) |  |
| NC(=O)c1ncn([C@@H]2O[C@H](CO)[C@@H](O)[C@@H]2O)c1O | 16.2% (inactive) |  |
| COc1cccc2c1C(=O)c1c(O)c3c(c(O)c1C2=O)C[C@@](O)(C(C)=O)C[C@H]3O[C@H]1C[C@H](N)[C@H](O)[C@H](C)O1 | -2.95% (inactive) |  |
| CC(C)OC(=O)[C@H](C)N[P@](=O)(OC[C@H]1O[C@@H](n2ccc(=O)[nH]c2=O)[C@](C)(F)[C@H]1O)Oc1ccccc1 | 6.74% (inactive) |  |
| CC(=O)NC(CS)C(=O)O (centres undefined) | 5.34% (inactive) |  |
| O=C1NC(=O)C(=Cc2ccc3nccc(-c4ccncc4)c3c2)S1 |  | 1.48 µM (active) |

Assay: qHTS of pediatric cancer cell lines to identify multiple opportunities for drug repurposing: Primary screen for Rh41 cells (AID 1347108); note: nearly all actives have a fitted effect of over 70% in size;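 for activity change, negative = cytotoxic: luminescence drop marks cytotoxic hits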
Conditions: Rh41 rhabdomyosarcoma viability, CellTiter-Glo luminescence, 48 h; series mostly up to 46 µM; activity change, negative = cytotoxic: at the top concentration
How it was run: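 Cells plated at 500-1,000/well in growth medium, compounds added after 5 h. MIPE tested at 11 points (from 0.78 nM), NPC at 8 points (from 0.59 nM). CellTiter-Glo luminescence after 48 h; concentration-response curves from primary screen.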

| Structure (SMILES) | Potency | activity change, negative = cytotoxic |
| --- | --- | --- |
| CCc1ccc(C(=O)Nc2cc(CN3CCN(C)CC3)cc(C(F)(F)F)c2)cc1C#Cc1cnc2ccnn2c1 | 9.35 µM (active) |  |
| CC(=O)N[C@@H]1[C@H](O[C@@H]2c3ccc(c(Cl)c3)Oc3cc4cc(c3O[C@H]3O[C@H](CO)[C@@H](O)[C@H](O)[C@H]3NC(=O)CCCCCCCC(C)C)Oc3ccc(cc3Cl)C[C@H]3NC(=O)[C@H](N)c5ccc(O)c(c5)Oc5cc(O)cc(c5)[C@H](NC3=O)C(=O)N[C@H]4C(=O)N[C@H]3C(=O)N[C@@H]2C(=O)N[C@@H](C(=O)O)c2cc(O)cc(O[C@H]4O[C@H](CO)[C@@H](O)[C@H](O)[C@H]4O)c2-c2cc3ccc2O)O[C@H](CO)[C@@H](O)[C@@H]1O |  | 30.8% (inactive) |
| CC(C)Oc1ccc(C(=O)N[C@H](CNC(=O)CN(C)C)Cc2ccc(-c3cn4cccc([C@H](C)O)c4n3)cc2)cc1Cl | 1.18 µM (active) |  |
| COc1cc(OC)cc(-c2ccc3ncc4ccc(=O)n(-c5ccc(N6CCNCC6)c(C(F)(F)F)c5)c4c3c2)c1 | 3.72 µM (active) |  |
| COc1cc(N2CCC(C(N)=O)CC2)ccc1Nc1nc(N)c(Cl)c(Nc2ccccc2S(=O)(=O)C(C)C)n1 | 0.59 µM (active) |  |
| C[C@H](CCC(=O)O)[C@H]1CCC2C3C[C@H](O)[C@@H]4C[C@H](O)CC[C@]4(C)C3CC[C@@]21C (some centres undefined) |  | 1.82% (inactive) |
| CC(C)[C@H](CO)Nc1nc(Nc2cccc(Cl)c2)c2ncn(C(C)C)c2n1 | 11.8 µM (active) |  |
| CC(C)NC[C@@H](C(=O)N1CCN(c2ncnc3c2[C@H](C)C[C@H]3O)CC1)c1ccc(Cl)cc1 | 0.332 µM (active) |  |
| COC(=O)C=CC(=O)OC | 23.5 µM (active) |  |
| NC(=NCCCCCCN=C(N)N=C(N)Nc1ccc(Cl)cc1)N=C(N)Nc1ccc(Cl)cc1 | 7.43 µM (active) |  |
| COc1ccc(S(=O)(=O)Nc2cccnc2Nc2ccc(O)cc2)cc1 | 0.187 µM (active) |  |
| CNC(=O)c1cccc(-c2ccc3c(N4CCOC[C@H]4C)nc(N4CCOC[C@H]4C)nc3n2)c1 | 0.118 µM (active) |  |
| NC1=N[C@H]2[C@H](CS[C@H]2CCCCC(=O)O)N1 |  | 30.2% [at 16.1 µM] (inactive) |
| Cn1cnc(=N)c2[nH]cnc21 | 0.469 µM (active) |  |
| O=C(NC1CC1)c1cccc(-c2ccc3c(NC(=O)C4CC4)n[nH]c3c2)c1 | 2.96 µM (active) |  |
| CN[C@@H]1C[C@H]2O[C@@](C)([C@H]1OC)n1c3ccccc3c3c4c(c5c6ccccc6n2c5c31)C(=O)N[C@H]4O | 5.9 µM (active) |  |
| CN(CC(=O)N(Cc1ccc(C2CCCCC2)cc1)c1ccc(C(=O)O)c(O)c1)S(=O)(=O)c1c(F)c(F)c(F)c(F)c1F | 23.5 µM (active) |  |

Source: PubChem BioAssay (NCATS)
